Bioassay records as filed in PubChem.
Rows were chosen to be rich in hits. Some 6.5% of all compounds tested hit in one or more screens of this group.
HCMV antiviral: qHTS Assay for inhibitors of the human cytomegalovirus (HCMV); AID 1259415, 2018; activity change, negative = inhibition, % at 57.5 µM; 4.5% of 410,000 active; HFF cells, HCMV-luciferase reporter, 72 h; hits give low values; in the data active = activity change below about -60%; inconclusive = no clear call, values can overlap the other calls; inactive = above about -39%
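Cell-based, HFFs, 1000 cells/well, 16 h 37C; cpds in DMSO + HCMV-luc, MOI 1 PFU/cell; 72 h 37C; OneGlo luminescence after 5 min RT; norm. to buffer vs Salinomycin 10uM.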
FMDV inh: High Throughput Screening for Foot and Mouth Disease Virus Antivirals. FMDV antiviral cell-based qHTS. Potency, µM (series often up to 57.9 µM), hits mostly inhibitors. 1.2% of 410,000 active; calls by dose curve; tested in HEK293T cells; also: read-out not given here; nearly all actives have a fitted effect of over 45% in size
Vaccinia mCherry: qHTS for Stage-Specific Inhibitors of Vaccinia Orthopoxvirus: mCherry Reporter Primary qHTS; Potency, µM (titrated, usually from 36.5 µM), actives largely listed as inhibitors; Vaccinia virus mCherry reporter infection, fluorescence; 0.63% of 310,000 active; calls by dose curve; tested in A549 cells; also: nearly all actives have a fitted effect of over 35% in size
LASV entry inh: qHTS for Inhibitors of binding or entry into cells for Lassa Virus | Lassa virus pseudotype entry inhibition, cell reporter | Potency, µM (doses to about 37.9 µM), actives largely listed as inhibitors | 1.2% of 300,000 active | AID 540256, 2011; calls by dose curve; tested in HEK293 cells; also: nearly all actives have a fitted effect of over 50% in size
VACV Venus inh: qHTS for Stage-Specific Inhibitors of Vaccinia Orthopoxvirus: Venus Reporter Primary qHTS. 0.46% of 330,000 active. Potency, µM (series often up to 36.5 µM), most hits filed as inhibitors. Vaccinia virus Venus reporter expression, fluorescence; calls by dose curve; tested in A549 cells; also: nearly all actives have a fitted effect of over 30% in size
Marburg entry inh: qHTS for inhibitors of binding or entry into cells for Marburg Virus; Marburg virus pseudotyped entry inhibition, cell reporter; Potency, µM (highest dose often 37.8 µM), usual class: inhibitors; 1.8% of 300,000 active; calls by dose curve; tested in HEK293 cells
Numbers stand for hits; i = inactive; ? = inconclusive; nt = no result given; [ ] = another dose, or the depositor's remark.

SMILES	HCMV antiviral	FMDV inh	Vaccinia mCherry	LASV entry inh	VACV Venus inh	Marburg entry inh
CCCC(=O)Oc1ccccc1C1SCc2cc(C)c(C)cc2CS1	-60	i	i	?	i	?
CCn1c(CCNC(=O)c2cccs2)nnc1SCC(=O)Nc1nc(-c2ccccc2)cs1	i	20µM	nt	i	nt	?
OCCN1CCN(C2CCC(c3ccc(F)cc3)c3ccc(F)cc32)CC1 (centres undefined)	?	?	?	?	?	3.98µM
CCOC(=O)C1C(C(=O)Nc2cccc(C(F)(F)F)c2)C1C(=O)NC(C)C (centres undefined)	i	32µM	i	?	i	i
CN(C)c1ccc(-c2csc(C(C)(O)c3ccc(F)c(F)c3)n2)cc1 (centres undefined)	-64	i	i	nt	i	nt
CN(C)Cc1ccccc1-c1cc(Nc2ccccc2)ncn1	nt	i	i	nt	i	nt
Cc1cc(N2CCCC2=O)cc(C)c1S(=O)(=O)NCCOc1ccc(C(C)(C)C)cc1	-90.6	?	?	11.6µM	?	?
CN(C)CCN(Cc1ccco1)c1ccccn1	i	i	i	?	i	i
COc1ccc(S(=O)(=O)Nc2ccc(O)c3ccccc23)cc1	-104	i	i	?	i	i
COc1ccccc1OCC(=O)NNc1c2ccccc2nc2ccccc12	-92	i	nt	nt	nt	nt
NC(=O)c1nsc(C(=O)N(c2ccccc2)C(C(=O)NCC2CCCO2)c2cccs2)c1N (centres undefined)	i	i	nt	?	nt	?
O=C([C@@H]1CC=C[C@@H]2CCN(C3CCCCC3)C(=O)[C@@H]21)N1CCOCC1	nt	nt	i	nt	i	nt
COc1ccc(NS(=O)(=O)c2cc(NC(=O)c3ccc(=O)[nH]c3)ccc2C)cc1	i	i	nt	nt	nt	nt
CN(C/C=C/C#CC(C)(C)C)Cc1cccc2ccccc12	-80	?	i	nt	i	nt
C=CCNC(=S)Nc1sc2c(c1C(=O)OCC)CCN(C(=O)OCC)C2	i	i	nt	?	i	?
Cc1ccccc1NC(=O)Cn1c(SCC(=O)Nc2ccc(F)cc2)nc2ccccc21	-64	i	i	i	i	nt
CC(=O)Nc1cc(NC(C)=O)cc(C(=O)N2CCCC3CCCCC32)c1 (centres undefined)	i	i	i	i	i	i
O=C1/C(=C/c2ccccc2)SC(=S)N1CCCC(=O)N1CCCCC1CCO (centres undefined)	-100.7	?	nt	nt	nt	nt
Cc1nc2c(o1)CCc1ccccc1[C@H]2O	nt	nt	nt	nt	nt	i
CC(=O)Oc1ccc(C23c4ccccc4C2(OC(C)=O)c2cc(OC(C)=O)ccc23)cc1 (centres undefined)	-70	?	i	?	i	?
CNC(=O)Nc1cccc(-c2cc(-c3c(Cl)cccc3Cl)no2)c1	-74	i	i	i	i	?
C=CC[C@H](CC(=O)N(CCO)Cc1ccccc1)C(=O)N[C@H](COC(=O)[C@@H](CC=C)CC(=O)OC(C)(C)C)Cc1c[nH]c2ccccc12	i	i	?	nt	11µM	nt
CCCCNC(=O)CSc1nc2cc3c(cc2c(=O)n1Cc1ccco1)OCO3	-61	?	i	i	i	i
Nc1nc(N)c2nc(CNc3ccc(C(=O)N[C@@H](CCC(=O)O)C(=O)O)cc3)cnc2n1	nt	i	i	nt	i	nt
CCCN1C2CCCC1CC(NC(=S)Nc1cc(C)cc(C)c1)C2 (centres undefined)	?	i	nt	nt	nt	nt
CC1(C)OC(=O)NC1=O	nt	i	i	nt	i	nt
COc1ccc2oc(C)c(C(=O)c3ccccc3)c2c1	i	i	i	i	i	i
COCCN(C(=O)CSc1n[nH]c(-c2ccc(OC)cc2)n1)c1c(N)n(Cc2ccccc2)c(=O)[nH]c1=O	i	i	i	i	i	i
CC(OC(=O)Cn1[nH]c(=O)c2ccccc2c1=O)C(=O)c1ccccc1 (centres undefined)	i	i	nt	nt	nt	nt
CCC(=O)c1ccc(OCc2ccc(C(=O)c3ccccc3)cc2)cc1	i	?	i	5.01µM	i	?
